Source: PubChem BioAssay (EPA / NIEHS)
Active and inactive are the calls of the source. Rule for the calls: active = hit-call score of the fitted dose curve at least 0.9, where 1 is the maximum; inactive = score below 0.9.

Legend:
[1] = ATG_CRE_CIS: Attagene CIS-FACTORIAL HepG2 Assay for human cAMP Responsive Element (CRE) binding protein 3 (AID 2282926); details: HepG2 CRE cis-reporter, Attagene multiplexed mRNA; actives raise or lower the signal
Procedure, shortened: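 Endogenous transcription factor activity read via CRE-regulated reporter transcripts in transfected HepG2 cells. After 24 h exposure, RNA was reverse-transcribed, amplified, fluorescently labelled and sized by capillary electrophoresis; gain or loss fitted against DMSO.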

[2] = ATG_CMV_CIS: Attagene CIS-FACTORIAL HepG2 Assay for human CMV (Internal Marker) (AID 2282928); details: HepG2 CMV promoter reporter, transcription factor profiling; actives raise or lower the signal;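 note: endpoint acts as a background internal control marker rather than a target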
Procedure, shortened: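 24 h chemical treatment, HepG2 with transient multi-reporter transfection; RNA → oligo(dT) RT → PCR → 6-FAM extension → HpaI digest → CE fluorescence. Bidirectional fit, DMSO negative control.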

[3] = ATG_DR4_LXR_CIS: Attagene CIS-FACTORIAL HepG2 Assay for human Liver X Receptor (LXR), DR4 submotif (AID 2282929); details: HepG2 Attagene DR4 cis-reporter, mRNA transcription; actives raise or lower the signal
Procedure, shortened: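 HepG2, transient MRTU transfection, cis-element (DR4) promoter; 24 h compound exposure; total RNA → oligo(dT) RT → PCR → 6-FAM primer extension → HpaI cut → CE. Gain/loss vs DMSO, bidirectional fit.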

[4] = ATG_AP_1_CIS: Attagene CIS-FACTORIAL HepG2 Assay for human Activator Protein 1 (AP-1) (AID 2282931); details: HepG2 Attagene cis-factorial AP-1 reporter mRNA; actives raise or lower the signal
Procedure, shortened: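 Transient MRTU transfection of HepG2 → 24 h chemical treatment → RNA isolation, RT-PCR, 6-FAM labelling, HpaI digest → capillary electrophoresis. Fit: bidirectional, DMSO negative control.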

[5] = ATG_AP_2_CIS: Attagene CIS-FACTORIAL HepG2 Assay for human Activator Protein 2 (AP-2) (AID 2282932); details: HepG2 AP-2 cis-reporter, Attagene transcription factor profiling; actives raise or lower the signal
Procedure, shortened: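 Endogenous transcription factor activity is reported through transfected multiplex reporter constructs in HepG2, after 24 h of compound exposure. Transcripts were quantified by RT-PCR and capillary electrophoresis of fluorescent fragments. Bidirectional fit against DMSO.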

[6] = ATG_BRE_CIS: Attagene CIS-FACTORIAL HepG2 Assay for human Bone Morphogenetic Protein (BMP) Response Element (BRE) (AID 2282933); details: HepG2 BMP response element reporter, Attagene transcription factor profiling; actives raise or lower the signal
Procedure, shortened: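 After a 24 h chemical treatment, transiently transfected HepG2 cells were lysed for RNA; reporter transcripts were quantified by fluorescent RT-PCR and capillary electrophoresis, normalised to DMSO.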

[7] = molecular target: Retinoic acid receptor alpha (Homo sapiens) (UniProt P10276); test: ATG_DR5_RAR_CIS: Attagene CIS-FACTORIAL HepG2 Assay for human Retinoic Acid Receptor Alpha (RARE), DR5 submotif (AID 2282934); details: HepG2 Attagene cis-factorial RARE DR5 reporter, mRNA; actives raise or lower the signal
Retinoic acid receptor alpha (Homo sapiens), sequence (P10276 whole entry, looked up): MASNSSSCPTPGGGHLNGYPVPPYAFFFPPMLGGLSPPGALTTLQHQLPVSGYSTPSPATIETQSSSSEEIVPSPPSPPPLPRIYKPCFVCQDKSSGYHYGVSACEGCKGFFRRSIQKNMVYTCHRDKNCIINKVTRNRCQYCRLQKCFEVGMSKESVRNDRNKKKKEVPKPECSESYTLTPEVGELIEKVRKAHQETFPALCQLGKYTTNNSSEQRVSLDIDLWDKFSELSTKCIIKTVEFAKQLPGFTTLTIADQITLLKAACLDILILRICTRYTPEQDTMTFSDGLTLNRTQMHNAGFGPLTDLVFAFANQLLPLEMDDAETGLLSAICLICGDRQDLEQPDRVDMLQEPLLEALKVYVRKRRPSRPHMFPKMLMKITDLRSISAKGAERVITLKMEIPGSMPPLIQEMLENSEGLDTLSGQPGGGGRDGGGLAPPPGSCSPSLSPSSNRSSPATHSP
Procedure, shortened: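 HepG2, transient cis-reporter transfection, 24 h exposure. mRNA readout: RT-PCR, FAM label, HpaI cut, capillary electrophoresis. DMSO baseline, gain/loss fitting.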

[8] = molecular target: Transcription factor E2F1 (Homo sapiens) (UniProt Q01094); test: ATG_E2F_CIS: Attagene CIS-FACTORIAL HepG2 Assay for human E2F Transcription Factor 1 (AID 2282935); details: HepG2 Attagene cis-reporter, E2F reporter RNA transcripts; actives raise or lower the signal
Transcription factor E2F1 (Homo sapiens), sequence (Q01094 whole entry, looked up): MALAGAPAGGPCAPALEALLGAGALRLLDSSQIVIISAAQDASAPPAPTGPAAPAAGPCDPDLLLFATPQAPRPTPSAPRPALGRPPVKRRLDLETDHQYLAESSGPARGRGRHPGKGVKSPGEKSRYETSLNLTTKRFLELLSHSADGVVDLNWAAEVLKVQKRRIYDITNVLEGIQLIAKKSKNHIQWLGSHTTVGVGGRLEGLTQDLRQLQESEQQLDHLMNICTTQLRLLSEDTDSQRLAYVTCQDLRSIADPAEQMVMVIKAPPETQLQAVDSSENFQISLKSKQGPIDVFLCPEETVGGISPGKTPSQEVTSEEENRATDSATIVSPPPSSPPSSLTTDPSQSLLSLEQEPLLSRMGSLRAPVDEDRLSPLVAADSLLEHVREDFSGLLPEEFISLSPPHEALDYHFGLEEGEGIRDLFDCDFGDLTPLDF
Procedure, shortened: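 Gain or loss of reporter transcript, fitted against DMSO, reflects E2F1-driven transcription. Transiently transfected HepG2 dosed 24 h before RNA isolation. Quantified by fluorescent RT-PCR products separated by capillary electrophoresis.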

[9] = molecular target: Aryl hydrocarbon receptor (Homo sapiens) (UniProt P35869); test: ATG_Ahr_CIS: Attagene CIS-FACTORIAL HepG2 Assay for human Aryl Hydrocarbon Receptor (Ahr) (AID 2282930); details: HepG2 AhR cis-factorial reporter transcription; actives raise or lower the signal
Aryl hydrocarbon receptor (Homo sapiens), sequence (P35869 whole entry, looked up): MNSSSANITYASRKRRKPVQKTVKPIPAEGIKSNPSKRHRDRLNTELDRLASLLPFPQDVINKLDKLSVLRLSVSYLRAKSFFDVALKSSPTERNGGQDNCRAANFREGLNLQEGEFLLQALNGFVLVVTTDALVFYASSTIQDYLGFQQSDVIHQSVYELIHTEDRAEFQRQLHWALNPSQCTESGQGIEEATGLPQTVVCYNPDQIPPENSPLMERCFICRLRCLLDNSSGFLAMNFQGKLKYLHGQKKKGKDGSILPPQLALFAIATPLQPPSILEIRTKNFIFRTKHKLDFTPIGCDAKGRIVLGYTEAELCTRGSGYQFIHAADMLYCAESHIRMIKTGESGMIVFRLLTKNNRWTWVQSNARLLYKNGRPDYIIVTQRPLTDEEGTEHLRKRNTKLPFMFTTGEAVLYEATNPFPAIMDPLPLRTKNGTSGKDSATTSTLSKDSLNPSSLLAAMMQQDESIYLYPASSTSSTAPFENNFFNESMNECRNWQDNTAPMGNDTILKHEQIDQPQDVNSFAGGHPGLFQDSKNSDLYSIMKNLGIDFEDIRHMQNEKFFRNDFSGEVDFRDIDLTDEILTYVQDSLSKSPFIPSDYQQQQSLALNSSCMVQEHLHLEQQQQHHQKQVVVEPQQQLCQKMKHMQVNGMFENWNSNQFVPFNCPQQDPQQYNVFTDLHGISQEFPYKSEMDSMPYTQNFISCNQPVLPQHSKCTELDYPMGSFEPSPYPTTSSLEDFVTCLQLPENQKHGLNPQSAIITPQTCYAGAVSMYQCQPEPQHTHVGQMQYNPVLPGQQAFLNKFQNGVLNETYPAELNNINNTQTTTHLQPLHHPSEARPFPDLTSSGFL
Procedure, shortened: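 HepG2, transient MRTU (cis) transfection, 24 h exposure. RNA → cDNA → PCR → 6-FAM primer extension → HpaI 2 h 37 C → CE. Fit: bidirectional, DMSO baseline.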

Measured: AC50

CC(C)c1cccc(C(C)C)c1NC(=O)NS(=O)(=O)c1cc(C(C)(C)O)co1
not listed: [9]
inactive: all other assays above

CC(=O)CC(c1ccccc1)c1c(O)c2ccccc2oc1=O (stereo unspecified)
not listed: [7] | [9]
inactive: all other assays above

CC1(C)C(=O)NC(=O)N1CO
not listed: [7]
inactive: all other assays above

Cc1cn([C@H]2C=C[C@@H](CO)O2)c(=O)[nH]c1=O
not listed: [7]
inactive: all other assays above

CCC(C)N(C)C(=O)c1cc2ccccc2c(-c2ccccc2Cl)n1 (stereo unspecified)
active: [2] 46 µM | [3] 31.8 µM | [4] 84.8 µM | [6] 97.4 µM
inactive: [1] | [9] | [5] | [8]

CN(C)CCCN(C)CCCN(C)C
active: [3] 24.5 µM
not listed: [7]
inactive: all other assays above

CN(C)C(=O)NC1(c2ccccc2)CCN(CCC[C@]2(c3ccc(Cl)c(Cl)c3)CCCN(C(=O)c3ccccc3)C2)CC1
active: [1] 4.22 µM | [3] 4.53 µM | [4] 2.75 µM
not listed: [7]
inactive: all other assays above

CCCCC(CC)COC(=O)CCCCCCCC(=O)OCC(CC)CCCC (stereo unspecified)
not listed: [7] | [9]
inactive: all other assays above

C/C=C/c1ccc(OC)cc1
not listed: [7]
inactive: all other assays above

O=[Si]=O
not listed: [9]
inactive: all other assays above

O=C1CCCCC1
not listed: [7]
inactive: all other assays above

COC(=O)CCC(=O)OC
not listed: [7] | [9]
inactive: all other assays above

CCc1nc(N)nc(N)c1-c1ccc(Cl)cc1
active: [1] 100 µM | [2] 2.18 µM | [4] 2.53 µM
not listed: [7]
inactive: all other assays above

O=C1O[C@H]([C@H](O)CO)C(O)=C1O
not listed: [7]
inactive: all other assays above

Nc1nc(Cl)nc2c1ncn2[C@H]1C[C@H](O)[C@@H](CO)O1
active: [2] 23.7 µM
not listed: [7]
inactive: all other assays above

C=CCc1ccc(OC)c(OC)c1
not listed: [7]
inactive: all other assays above

CCCCCCCCCCCCCCOS(=O)(=O)O
not listed: [7]
inactive: all other assays above

Cc1occc(=O)c1O
not listed: [7]
inactive: all other assays above

CC(C)NCC(O)c1ccc(O)c(O)c1 (stereo unspecified)
active: [9] 64.9 µM
not listed: [7]
inactive: all other assays above

C/C=C/C=C/C(=O)O
not listed: [7]
inactive: all other assays above

CCCCCCCCCC[N+](C)(C)[O-]
not listed: [7]
inactive: all other assays above

CC(=O)O
not listed: [7]
inactive: all other assays above

CC(=O)[C@@]1(O)CC[C@H]2[C@@H]3CCC4=CC(=O)CC[C@]4(C)[C@H]3CC[C@@]21C
not listed: [9]
inactive: all other assays above

Cc1cc(SC2=C(O)C[C@@](CCc3ccc(N)cc3)(C(C)C)OC2=O)c(C(C)(C)C)cc1CO
not listed: [7]
inactive: all other assays above

O=C(O)c1cccnc1
not listed: [3] | [7]
inactive: all other assays above
